# Records with an inconclusive call do not appear. Where a structure was tested more than once in an assay, its records may differ in their call. Calls of active or inactive are those of the source. The calls were made as follows, unless noted: active = hit-call score of the fitted dose curve at least 0.9, where 1 is the maximum; inactive = score below 0.9.
# Assays:
# [1] = read-out: Pyruvate Dehydrogenase Kinase 4 (PDK4), PDK4 (gene 5166); assay: LTEA_HepaRG_PDK4: Life Technologies and Expression Analysis (LTEA) Assay for Pyruvate Dehydrogenase Kinase 4 (PDK4) using HepaRG (AID 2283525); details: mRNA level, 48 h; actives raise or lower the signal
# How it was run: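 In this multiplexed human HepaRG expression assay, cells are treated 48 h with test chemicals across an eight-point range starting at 100 uM. PDK4 mRNA changes, normalized to ACTB/GAPDH/POLR2A, are fitted in both directions relative to vehicle.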
# [2] = read-out: NAD(P)H dehydrogenase [quinone] 1 (NQO1), NQO1 (gene 1728); assay: LTEA_HepaRG_NQO1: Life Technologies and Expression Analysis (LTEA) Assay for NAD(P)H dehydrogenase [quinone] 1 (NQO1) using HepaRG (AID 2283526); details: mRNA level, 48 h; actives raise or lower the signal
# How it was run: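 Differentiated human HepaRG cells in serum-free induction medium, dosed in duplicate for 48 h at 8 half-log concentrations up to 100 uM in 0.5% DMSO. NQO1 mRNA by qRT-PCR normalized to ACTB, GAPDH, POLR2A; bidirectional fit versus DMSO baseline.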
# [3] = read-out: Nuclear factor erythroid 2-related factor 2 (Homo sapiens) (UniProt Q16236); assay: LTEA_HepaRG_NFE2L2: Life Technologies and Expression Analysis (LTEA) Assay for Nuclear factor erythroid 2-related factor 2 (NFE2L2) Transcription Factor using HepaRG (AID 2283527); details: mRNA level, 48 h; actives raise or lower the signal;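 also: TaqMan qRT-PCR transcript level normalised to ACTB GAPDH and POLR2A housekeeping genes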
# How it was run: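 Transcript level of NFE2L2 is the read-out, measured by microfluidic TaqMan qRT-PCR and normalized to three housekeeping genes. Human HepaRG cultures received test chemical for 48 h at up to 100 uM in half-log steps. Gain or loss of signal is fitted relative to 0.5% DMSO.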
# [4] = read-out: Signal transducer and activator of transcription 3 (Homo sapiens) (UniProt P40763); assay: LTEA_HepaRG_STAT3: Life Technologies and Expression Analysis (LTEA) Assay for Signal transducer and activator of transcription (STAT3) using HepaRG (AID 2283529); details: mRNA level, 48 h; actives raise or lower the signal
# How it was run: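 Read-out is STAT3 mRNA level by qRT-PCR, normalized to three housekeeping genes, in human HepaRG liver cells treated for 48 h. Concentrations ran from 100 uM downward in half-log steps; curves were fitted for gain or loss relative to 0.5% DMSO.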
# [5] = read-out: solute carrier (SLCO1B1), SLCO1B1 (gene 10599); assay: LTEA_HepaRG_SLCO1B1: Life Technologies and Expression Analysis (LTEA) Assay for solute carrier (SLCO1B1) using HepaRG (AID 2283530); details: mRNA level, 48 h; actives raise or lower the signal
# How it was run: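 Differentiated human HepaRG cells, plated 48 h, switched to serum-free induction medium and exposed in duplicate for 48 h to 8 half-log concentrations (top 100 uM) in 0.5% DMSO. SLCO1B1 mRNA by TaqMan qRT-PCR, normalized to ACTB/GAPDH/POLR2A.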
# [6] = read-out: sulfotransferase 2A1 (SULT2A1), SULT2A1 (gene 6822); assay: LTEA_HepaRG_SULT2A1: Life Technologies and Expression Analysis (LTEA) Assay for sulfotransferase 2A1 (SULT2A1) using HepaRG (AID 2283531); details: mRNA level, 48 h; actives raise or lower the signal
# How it was run: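 Differentiated human HepaRG cells in serum-free induction medium were exposed for 48 h to eight half-log concentrations (top 100 uM, 0.5% DMSO). SULT2A1 mRNA was measured by qRT-PCR, normalized to ACTB, GAPDH and POLR2A, and fitted bidirectionally against DMSO.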
# [7] = read-out: Transforming Growth Factor (TGFA), TGFA (gene 7039); assay: LTEA_HepaRG_TGFA: Life Technologies and Expression Analysis (LTEA) Assay for Transforming Growth Factor (TGFA) using HepaRG (AID 2283532); details: mRNA level, 48 h; actives raise or lower the signal
# How it was run: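 HepaRG (human liver line), 48 h exposure, 8 conc. half-log down from 100 uM, 0.5% DMSO vehicle, duplicates; serum-free induction medium. TGFA mRNA by TaqMan qRT-PCR, ACTB/GAPDH/POLR2A normalization; gain/loss fit vs DMSO.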
# [8] = read-out: Transforming Growth Factor (TGFB1), TGFB1 (gene 7040); assay: LTEA_HepaRG_TGFB1: Life Technologies and Expression Analysis (LTEA) Assay for Transforming Growth Factor (TGFB1) Transporter using HepaRG (AID 2283533); details: mRNA level, 48 h; actives raise or lower the signal
# How it was run: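 Differentiated human HepaRG cells in serum-free induction medium were exposed in duplicate for 48 h to eight concentrations (top 100 uM, half-log steps, 0.5% DMSO). TGFB1 mRNA was quantified by qRT-PCR, normalized to ACTB, GAPDH, POLR2A, and fitted bidirectionally against DMSO.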
# TIMP1, TIMP1 (gene 7076) = assay: LTEA_HepaRG_TIMP1: Life Technologies and Expression Analysis (LTEA) Assay for TIMP1 using HepaRG (AID 2283534); details: mRNA level, 48 h; actives raise or lower the signal;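 also: TaqMan qRT-PCR signal normalized to ACTB GAPDH and POLR2A housekeeping genes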
# How it was run: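 Differentiated human HepaRG cells in serum-free induction medium were exposed 48 h to chemicals (8 half-log concentrations, top 100 uM, 0.5% DMSO). TIMP1 mRNA was quantified by TaqMan qRT-PCR, normalized to ACTB/GAPDH/POLR2A; bidirectional fit versus DMSO.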
# [9] = read-out: Tumor necrosis factor receptor 1 (TNFRSF1A), TNFRSF1A (gene 7132); assay: LTEA_HepaRG_TNFRSF1A: Life Technologies and Expression Analysis (LTEA) Assay for Tumor necrosis factor receptor 1 (TNFRSF1A) using HepaRG (AID 2283535); details: mRNA level, 48 h; actives raise or lower the signal
# How it was run: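 Differentiated human HepaRG cells were exposed in duplicate for 48 h in serum-free induction medium to eight concentrations (top 100 uM, half-log steps, 0.5% DMSO). TNFRSF1A mRNA was quantified by qRT-PCR, normalized to ACTB, GAPDH and POLR2A, then fitted bidirectionally against DMSO.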
# [10] = read-out: Thyroid Hormone Responsive (THRSP), THRSP (gene 7069); assay: LTEA_HepaRG_THRSP: Life Technologies and Expression Analysis (LTEA) Assay for Thyroid Hormone Responsive (THRSP) using HepaRG (AID 2283536); details: mRNA level, 48 h; actives raise or lower the signal
# How it was run: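 mRNA induction or loss relative to 0.5% DMSO vehicle was fitted bidirectionally across an eight-point curve whose highest exposure was 100 uM. Human HepaRG liver cells received chemicals in duplicate over 48 h before RNA extraction.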
# [11] = read-out: Cellular tumor antigen p53 (Homo sapiens) (UniProt P04637); assay: LTEA_HepaRG_TP53: Life Technologies and Expression Analysis (LTEA) Assay for Tumor Protein P53 (TP53) using HepaRG (AID 2283537); details: mRNA level, 48 h; actives raise or lower the signal
# How it was run: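 Differentiated HepaRG cells in serum-free induction medium exposed 48 h in duplicate to 8 half-log concentrations, top 100 uM, 0.5% DMSO. TP53 mRNA by TaqMan qRT-PCR (Fluidigm), normalized to ACTB, GAPDH, POLR2A; fitted bidirectionally versus DMSO.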
# [12] = read-out: UDP glucuronosyltransferase (UGT1A1), UGT1A1 (gene 54658); assay: LTEA_HepaRG_UGT1A1: Life Technologies and Expression Analysis (LTEA) Assay for UDP glucuronosyltransferase (UGT1A1) using HepaRG (AID 2283538); details: mRNA level, 48 h; actives raise or lower the signal
# How it was run: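 HepaRG cells, 0.5% DMSO vehicle, 48 h exposure in serum-free induction medium to 8-point half-log series topping at 100 uM, in duplicate. UGT1A1 mRNA by Fluidigm qRT-PCR, normalized to ACTB/GAPDH/POLR2A; bidirectional fit versus DMSO.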
# [13] = read-out: UDP glucuronosyltransferase (UGT1A6), UGT1A6 (gene 54578); assay: LTEA_HepaRG_UGT1A6: Life Technologies and Expression Analysis (LTEA) Assay for UDP glucuronosyltransferase (UGT1A6) using HepaRG (AID 2283539); details: mRNA level, 48 h; actives raise or lower the signal
# How it was run: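 Human HepaRG cells were dosed for 48 h in serum-free induction medium with 0.5% DMSO vehicle, eight-point half-log series from 100 uM, in duplicate. UGT1A6 mRNA was measured by qRT-PCR, normalized to ACTB, GAPDH, POLR2A, and fitted bidirectionally against DMSO.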
# [14] = read-out: X-box binding protein 1 (XBP1), XBP1 (gene 7494); assay: LTEA_HepaRG_XBP1: Life Technologies and Expression Analysis (LTEA) Assay for X-box binding protein 1 (XBP1) using HepaRG (AID 2283540); details: mRNA level, 48 h; actives raise or lower the signal
# How it was run: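 Differentiated human HepaRG cells in serum-free induction medium were exposed in duplicate for 48 h to eight half-log concentrations up to 100 uM in 0.5% DMSO. XBP1 mRNA was quantified by qRT-PCR, normalised to ACTB, GAPDH and POLR2A, with bidirectional fitting against DMSO.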
# [15] = LTEA_HepaRG_LDH_cytotoxicity: Cytotoxicity Assessment in the Life Technologies and Expression Analysis (LTEA) Assay (AID 2283563; active = hit-call score of the fitted dose curve at least 0.9, where 1 is the maximum)
# How it was run: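 Differentiated human HepaRG cells, plated 48 h beforehand, were switched to serum-free induction medium and exposed for 48 h to eight half-log concentrations (top 100 uM) in 0.5% DMSO. LDH was measured in spent medium; activity was fitted relative to DMSO vehicle.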
# [16] = ATG_XTT_Cytotoxicity: Cytotoxicity Assessment in the Attagene TRANS-FACTORIAL HepG2 Assay (AID 2283584; active = hit-call score of the fitted dose curve at least 0.9, where 1 is the maximum)
# How it was run: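 HepG2 human liver cells, transiently transfected with multiple GAL4-UAS reporter units, were dosed and read at 24 h by XTT as cell number. Loss of signal was fitted relative to DMSO negative control baseline.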
# [17] = read-out: succinate dehydrogenase complex iron sulfur subunit B (SDHB), SDHB (gene 6390); assay: LTEA_HepaRG_SDHB: Life Technologies and Expression Analysis (LTEA) Assay for succinate dehydrogenase complex iron sulfur subunit B (SDHB) using HepaRG (AID 2283528); details: mRNA level, 48 h; actives raise or lower the signal
# How it was run: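 HepaRG cells (~100,000/well, plated 48 h) exposed in duplicate for 48 h in serum-free induction medium to 8-point half-log series from 100 uM in 0.5% DMSO; mRNA by qRT-PCR normalised to ACTB, GAPDH, POLR2A; bidirectional fit versus DMSO.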
# [18] = TOX21_p53_BLA_p2_viability: Viability Assessment in the Tox21 HCT-116 p53 Agonism Beta-lactamase Assay, Phase 2 (AID 2283591; active = hit-call score of the fitted dose curve at least 0.9, where 1 is the maximum;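 also: compound exposure lasted 16 h at 37 °C; actives lower the ATP signal meaning cytotoxicity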)
# How it was run: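 Cytotoxicity readout: CellTiter-Glo ATP luminescence, 30 min at room temperature, after the beta-lactamase read. Cells were HCT116 exposed 16 h at 37C to compounds pin-transferred at 217-fold dilution from DMSO stocks.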
# [19] = biological target: Cellular tumor antigen p53 (Homo sapiens) (UniProt P04637); assay: TOX21_p53_BLA_p2_ratio: Tox21 HCT-116 p53 Agonism Beta-lactamase Assay, Ratio, Phase 2 (AID 2283592; active = hit-call score of the fitted dose curve at least 0.9, where 1 is the maximum)
# Cellular tumor antigen p53 (Homo sapiens), sequence (P04637 whole entry, looked up): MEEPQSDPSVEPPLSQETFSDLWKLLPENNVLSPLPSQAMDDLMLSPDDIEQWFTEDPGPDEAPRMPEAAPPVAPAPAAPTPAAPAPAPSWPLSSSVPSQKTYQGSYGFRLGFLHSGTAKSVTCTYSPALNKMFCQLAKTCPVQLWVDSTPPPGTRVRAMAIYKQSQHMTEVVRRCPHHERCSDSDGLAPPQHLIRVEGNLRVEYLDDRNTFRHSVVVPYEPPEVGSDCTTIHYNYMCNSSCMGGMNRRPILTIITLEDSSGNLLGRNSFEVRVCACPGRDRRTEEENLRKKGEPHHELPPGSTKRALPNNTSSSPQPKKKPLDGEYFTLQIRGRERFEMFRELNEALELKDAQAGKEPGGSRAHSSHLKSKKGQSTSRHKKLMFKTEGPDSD
# How it was run: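 HCT116 cells carrying a p53-responsive beta-lactamase reporter were plated, incubated 5 h at 37C, then dosed with compounds in DMSO (217-fold dilution) for 16 h. CCF4-AM substrate was added for 2 h at room temperature; the 460/530 nm emission ratio gave gain-of-signal activity relative to DMSO.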
# Signal transducer and activator of transcription 3 (Homo sapiens), sequence (P40763 whole entry, looked up): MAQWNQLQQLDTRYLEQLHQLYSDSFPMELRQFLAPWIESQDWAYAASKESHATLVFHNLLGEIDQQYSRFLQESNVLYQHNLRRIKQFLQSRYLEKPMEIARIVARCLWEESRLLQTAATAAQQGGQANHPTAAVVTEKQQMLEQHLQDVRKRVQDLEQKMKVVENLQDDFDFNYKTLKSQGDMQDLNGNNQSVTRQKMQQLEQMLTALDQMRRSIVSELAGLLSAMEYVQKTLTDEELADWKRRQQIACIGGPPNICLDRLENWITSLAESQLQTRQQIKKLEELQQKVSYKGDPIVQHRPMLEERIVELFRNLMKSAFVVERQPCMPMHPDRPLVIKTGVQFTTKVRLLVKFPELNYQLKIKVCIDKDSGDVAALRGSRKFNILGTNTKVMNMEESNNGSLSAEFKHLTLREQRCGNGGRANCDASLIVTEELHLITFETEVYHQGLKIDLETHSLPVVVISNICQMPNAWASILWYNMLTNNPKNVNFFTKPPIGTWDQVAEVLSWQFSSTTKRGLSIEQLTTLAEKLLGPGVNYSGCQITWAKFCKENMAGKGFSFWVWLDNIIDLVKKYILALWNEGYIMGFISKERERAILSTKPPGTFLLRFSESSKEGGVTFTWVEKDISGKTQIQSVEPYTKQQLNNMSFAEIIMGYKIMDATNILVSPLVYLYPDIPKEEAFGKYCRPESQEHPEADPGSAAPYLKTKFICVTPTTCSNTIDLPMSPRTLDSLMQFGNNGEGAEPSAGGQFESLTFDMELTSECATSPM
# Nuclear factor erythroid 2-related factor 2 (Homo sapiens), sequence (Q16236 whole entry, looked up): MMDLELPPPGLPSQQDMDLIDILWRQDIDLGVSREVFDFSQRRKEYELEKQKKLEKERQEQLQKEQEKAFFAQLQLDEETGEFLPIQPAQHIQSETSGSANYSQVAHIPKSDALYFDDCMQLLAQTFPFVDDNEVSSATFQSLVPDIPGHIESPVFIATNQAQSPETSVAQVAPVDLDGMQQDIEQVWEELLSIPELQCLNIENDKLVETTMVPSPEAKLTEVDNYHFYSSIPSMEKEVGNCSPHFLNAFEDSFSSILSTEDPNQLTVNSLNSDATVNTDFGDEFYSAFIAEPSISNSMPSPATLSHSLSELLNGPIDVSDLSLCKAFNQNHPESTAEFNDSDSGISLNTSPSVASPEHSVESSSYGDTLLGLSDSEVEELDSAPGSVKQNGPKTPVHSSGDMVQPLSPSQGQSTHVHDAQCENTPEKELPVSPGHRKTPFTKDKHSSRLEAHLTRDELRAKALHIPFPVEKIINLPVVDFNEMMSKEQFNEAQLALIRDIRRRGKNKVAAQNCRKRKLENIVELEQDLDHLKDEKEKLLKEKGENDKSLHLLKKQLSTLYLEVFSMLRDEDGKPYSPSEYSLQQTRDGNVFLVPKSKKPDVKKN
smiles,measurement,setting,value
CCCCCCOC(=O)c1ccccc1C(=O)OCCCCCC,outcome,[1],inactive
same,outcome,[2],inactive
same,outcome,[3],inactive
same,outcome,[4],inactive
same,outcome,[5],inactive
same,outcome,[6],inactive
same,outcome,[7],inactive
same,outcome,[8],inactive
same,outcome,"TIMP1, TIMP1 (gene 7076)",inactive
same,outcome,[9],inactive
same,outcome,[10],inactive
same,outcome,[11],inactive
same,AC50,[12],62 µM (active)
same,outcome,[13],inactive
same,outcome,[14],inactive
same,outcome,[15],inactive
same,outcome,[16],inactive
Cc1ccccc1CO[C@@H]1C[C@@]2(C(C)C)CC[C@]1(C)O2,AC50,[1],50 µM (active)
same,outcome,[2],inactive
same,outcome,[3],inactive
same,outcome,[17],inactive
same,outcome,[4],inactive
same,outcome,[5],inactive
same,outcome,[6],inactive
same,outcome,[7],inactive
same,outcome,[8],inactive
same,outcome,"TIMP1, TIMP1 (gene 7076)",inactive
same,outcome,[9],inactive
same,AC50,[10],71.7 µM (active)
same,AC50,[12],14.9 µM (active)
same,outcome,[13],inactive
same,outcome,[14],inactive
same,outcome,[15],inactive
Cc1cc(O)ccc1Cl,outcome,[1],inactive
same,outcome,[2],inactive
same,outcome,[3],inactive
same,outcome,[17],inactive
same,outcome,[4],inactive
same,outcome,[5],inactive
same,outcome,[6],inactive
same,outcome,[7],inactive
same,outcome,[8],inactive
same,outcome,"TIMP1, TIMP1 (gene 7076)",inactive
same,outcome,[9],inactive
same,outcome,[10],inactive
same,outcome,[11],inactive
same,outcome,[12],inactive
same,outcome,[13],inactive
same,outcome,[14],inactive
same,outcome,[15],inactive
same,outcome,[16],inactive
same,outcome,[18],inactive
same,outcome,[19],inactive
Cc1cc(-c2ccc(N)c(C)c2)ccc1N,AC50,[1],9.92 µM (active)
same,outcome,[2],inactive
same,outcome,[3],inactive
same,outcome,[17],inactive
same,outcome,[4],inactive
same,outcome,[5],inactive
same,outcome,[6],inactive
same,outcome,[7],inactive
same,outcome,[8],inactive
same,outcome,"TIMP1, TIMP1 (gene 7076)",inactive
same,outcome,[9],inactive
same,outcome,[10],inactive
same,outcome,[11],inactive
same,AC50,[12],26.7 µM (active)
same,outcome,[13],inactive
same,outcome,[14],inactive
same,outcome,[15],inactive
same,outcome,[18],inactive
same,AC50,[19],87.2 µM (active)
same,outcome,[19],inactive
